The subject of one assay is IL-6-GFP PC-9GR. The experiment in a line: cell viability (CCK-8 OD) relative to DMSO control (fraction of control); higher = more viable cells. Conditions: compound concentration: 10 uM; treatment time: 48 h. The procedure, abridged:
(§1)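 PC-9 and PC-9GR lung cancer cells expressing lentiviral IL-6-GFP were plated at 3000 cells/well in 96-well plates and treated for 48 h with each library compound at a final 10 μM. Viability was determined by CCK-8 absorbance as a ratio of each well's optical density to the vehicle control well.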

A further assay relates to IL-6-GFP PC-9. The assay is described as above. The settings on record: compound concentration: 10 uM; treatment time: 48 h. The gist of the method:
as §1

The text below walks through data of the supplement of paper PMC8866396.

Values joined by “and” are separate entries in the source; they are usually repeats but may differ in a detail not shown here. Equal values may be shown once. ± gives the standard deviation of the averaged measurements.

Turning to `Cc1ccc(S(=O)(=O)O)cc1.NC(=O)c1cccc2cn(-c3ccc(C4CCCNC4)cc3)nc12` (configuration not stated) [Niraparib (MK-4827) tosylate], the cell viability in the assay on IL-6-GFP PC-9GR came out at 0.764 ± 0.096; in the assay with IL-6-GFP PC-9, 0.916 ± 0.22.

Regarding `Nc1ccc(F)cc1NC(=O)c1ccc(CNC(=O)/C=C/c2cccnc2)cc1` [Tucidinostat (Chidamide)], the cell viability in the assay on IL-6-GFP PC-9GR was determined as 0.836 ± 0.38; in the assay with IL-6-GFP PC-9, 0.606 ± 0.23.

For the molecule `CCOc1ccc(Cc2cc(C3OC(CO)C(O)C(O)C3O)ccc2Cl)cc1` (configuration not stated) [Dapagliflozin], the cell viability turned out to be 1.37 ± 0.23 with IL-6-GFP PC-9GR and 1.74 ± 0.67 in the assay on IL-6-GFP PC-9.

As for `CCC1(O)C(=O)OCc2c1cc1n(c2=O)Cc2cc3cc(O)ccc3nc2-1` [(S)-10-Hydroxycamptothecin], the cell viability in the assay with IL-6-GFP PC-9GR amounted to 0.466 ± 0.076; with IL-6-GFP PC-9, 0.433 ± 0.032.

`CNC(=O)c1cc(Oc2ccc(NC(=O)Nc3ccc(Cl)c(C(F)(F)F)c3)c(F)c2)ccn1` [Regorafenib (BAY 73-4506)]: the cell viability in the assay with IL-6-GFP PC-9GR is 0.833 ± 0.029; in the assay with IL-6-GFP PC-9, 0.476 ± 0.11.

For the molecule `CCC(C)C(=O)OC1CC(O)C=C2C=CC(C)C(CCC(O)CC(O)CC(=O)[O-])C21.[Na+]` (configuration not stated) [Pravastatin sodium], the values for the cell viability with IL-6-GFP PC-9GR and in the assay on IL-6-GFP PC-9 were 0.932 ± 0.038 and 1.17 ± 0.016, respectively.

Turning to `CCC(=O)OC1(C(=O)SCF)C(C)CC2C3CC(F)C4=CC(=O)C=CC4(C)C3(F)C(O)CC21C` (configuration not stated) [Fluticasone propionate], the cell viability in the assay with IL-6-GFP PC-9GR worked out at 1.06 ± 0.43; with IL-6-GFP PC-9, 0.821 ± 0.024.

In the case of `CC(C)CC(NC(=O)C(Cc1ccccc1)NC(=O)c1cnccn1)B(O)O` (configuration not stated) [Bortezomib (PS-341)], the values for the cell viability in the assay with IL-6-GFP PC-9GR and in the assay with IL-6-GFP PC-9 were 0.105 ± 0.11 and 0.14 ± 0.057, respectively.

In the case of `Cc1cc(Nc2ncc(Cl)c(Nc3ccccc3S(=O)(=O)C(C)C)n2)c(OC(C)C)cc1C1CCNCC1` [Ceritinib (LDK378)], the cell viability with IL-6-GFP PC-9GR was determined as 0.091 ± 0.015; in the assay with IL-6-GFP PC-9, 0.0667 ± 0.041.

Regarding `COc1cc2c(Nc3ccc(Br)cc3F)ncnc2cc1OCC1CCN(C)CC1` [Vandetanib (ZD6474)], the cell viability with IL-6-GFP PC-9GR was 0.578 ± 0.024; in the assay with IL-6-GFP PC-9, 0.551 ± 0.059.

In the case of `O=NN(CCCl)C(=O)NCCCl` [Carmustine], the cell viability with IL-6-GFP PC-9GR stood at 1.21 ± 0.32; in the assay on IL-6-GFP PC-9, 1.26 ± 0.063.

As to `Cn1cc(C2=C(c3cccc(N)c3)C(=O)NC2=O)c2ccccc21`, the cell viability was 0.303 ± 0.31 in the assay on IL-6-GFP PC-9GR and 0.677 ± 0.15 in the assay on IL-6-GFP PC-9.

On to `COc1cc(C2c3cc4c(cc3C(OC3OC5COC(C)OC5C(O)C3O)C3COC(=O)C23)OCO4)cc(OC)c1O` (configuration not stated) [Etoposide], for which the cell viability was determined as 0.779 ± 0.033 in the assay on IL-6-GFP PC-9GR and 0.537 ± 0.17 in the assay with IL-6-GFP PC-9.

As for `OCC1OC(c2ccc(Cl)c(Cc3ccc(OC4CCOC4)cc3)c2)C(O)C(O)C1O` (configuration not stated), the cell viability with IL-6-GFP PC-9GR is 1.05 ± 0.13; in the assay with IL-6-GFP PC-9 it was 0.905 ± 0.058.

In the case of `CN1C(=O)/C(=C2/C(=O)Nc3ccccc32)c2ccccc21` [Meisoindigo], the cell viability with IL-6-GFP PC-9GR came to 1.39 ± 0.44; in the assay on IL-6-GFP PC-9 it was 1.02 ± 0.21.

`CCCCOC(=O)c1ccccc1Nc1cccc(C(F)(F)F)c1` [Ufenamate]: the cell viability with IL-6-GFP PC-9GR is 0.8299 ± 0.0043; with IL-6-GFP PC-9, 0.992 ± 0.24.

In the case of `N#CCC(C1CCCC1)n1cc(-c2ncnc3[nH]ccc23)cn1` (configuration not stated), the cell viability with IL-6-GFP PC-9GR was 1.08 and 1.17; in the assay with IL-6-GFP PC-9, 1.11 and 0.753.

In the case of `COc1ccc2cc(C(C)C(=O)O)ccc2c1` (configuration not stated) [Naproxen], the cell viability in the assay with IL-6-GFP PC-9GR is 1.5 ± 0.37; in the assay on IL-6-GFP PC-9, 1.08 ± 0.16.

As to `CC1(C)CCC(C)(C)c2cc(NC(=O)c3ccc(C(=O)O)cc3)ccc21` [Tamibarotene], the cell viability in the assay on IL-6-GFP PC-9GR worked out at 1.55 ± 0.76; in the assay with IL-6-GFP PC-9, 1.28 ± 0.11.

Turning to `CCC(=O)NS(=O)(=O)c1ccc(-c2c(-c3ccccc3)noc2C)cc1` [Parecoxib], the results for the cell viability in the assay on IL-6-GFP PC-9GR and in the assay with IL-6-GFP PC-9 were 1.06 ± 0.1 and 1.26 ± 0.014, respectively.

Consider `CN(C)CCN1C(=O)c2cccc3cc(N)cc(c23)C1=O` [Amonafide], for which the cell viability in the assay with IL-6-GFP PC-9GR came out at 0.534 ± 0.025; in the assay on IL-6-GFP PC-9, 0.425 ± 0.076.

As to `CC(OC1OCCN(Cc2n[nH]c(=O)[nH]2)C1c1ccc(F)cc1)c1cc(C(F)(F)F)cc(C(F)(F)F)c1` (configuration not stated) [Aprepitant], the cell viability is 1.01 ± 0.071 in the assay on IL-6-GFP PC-9GR and 0.767 ± 0.041 with IL-6-GFP PC-9.

For `Cc1cc(S(=O)(=O)[O-])c2c(C)ccc(C(C)C)cc1-2.[Na+]` [Sodium gualenate], the cell viability came to 1.45 ± 0.46 with IL-6-GFP PC-9GR and 0.583 ± 0.022 with IL-6-GFP PC-9.

Consider `CN1C2=CC(=O)/C(=N\NC(N)=O)C=C2CC1S(=O)(=O)[O-].[Na+]` (configuration not stated) [Carbazochrome sodium sulfonate (AC-17)], for which the cell viability with IL-6-GFP PC-9GR turned out to be 1.16 ± 0.028; in the assay on IL-6-GFP PC-9, 1.04 ± 0.16.

Turning to `Nc1nc(=S)c2[nH]cnc2[nH]1` [Thioguanine], the cell viability with IL-6-GFP PC-9GR worked out at 1.37 ± 0.42; with IL-6-GFP PC-9 it was 1.2 ± 0.061.

Consider `CC12C=CC(=O)C=C1CCC1C3CC(O)C(O)(C(=O)CO)C3(C)CC(O)C12F` (configuration not stated) [Triamcinolone], for which the cell viability in the assay on IL-6-GFP PC-9GR came to 1.06 ± 0.13; in the assay with IL-6-GFP PC-9, 0.805 ± 0.086.

`CN(C)c1nc(N(C)C)nc(N(C)C)n1` [Altretamine]: the cell viability in the assay on IL-6-GFP PC-9GR was determined as 1.25 ± 0.047; in the assay on IL-6-GFP PC-9, 1.06 ± 0.036.

In the case of `COc1cc2c3cc1Oc1c(OC)c(OC)cc4c1C(Cc1ccc(O)c(c1)Oc1ccc(cc1)CC3N(C)CC2)N(C)CC4.Cl.Cl` (configuration not stated) [Berbamine (dihydrochloride)], the cell viability with IL-6-GFP PC-9GR is 1.14 ± 0.35; in the assay with IL-6-GFP PC-9, 1.04 ± 0.053.

`CC(C)OC(=O)CCC/C=C\CC1C(O)CC(O)C1CCC(O)CCc1ccccc1` (configuration not stated) [Latanoprost]: the cell viability came out at 0.776 ± 0.15 in the assay on IL-6-GFP PC-9GR and 1 ± 0.26 in the assay on IL-6-GFP PC-9.

In the case of `Cl.Cl.O=C(O)COCCN1CCN(C(c2ccccc2)c2ccc(Cl)cc2)CC1` (configuration not stated) [Cetirizine DiHCl], the cell viability came to 1.08 ± 0.0043 with IL-6-GFP PC-9GR and 1.02 ± 0.033 in the assay on IL-6-GFP PC-9.

For `COC(=O)CC(O)(CCCC(C)(C)O)C(=O)OC1C(OC)=CC23CCCN2CCc2cc4c(cc2C13)OCO4` (configuration not stated) [Homoharringtonine], the cell viability in the assay with IL-6-GFP PC-9GR was determined as 0.275 ± 0.17; in the assay on IL-6-GFP PC-9, 0.358 ± 0.042.
